Data: PubChem BioAssay (NCATS)
Values joined by “and” are separate entries in the source; they are usually repeats but may differ in a detail not shown here. Equal values may be shown once. Records with an inconclusive call do not appear. More than one record can exist for a structure, and the calls need not agree. Active and inactive are the calls of the source. Unless noted, the call rests on the fitted dose curve; in most records, active means well fitted curve in the direction sought with a large enough effect; inconclusive means small, poorly fitted or top-dose-only effect, or another doubt; inactive means no such curve, though single readings can be large; an effect the other way counts as inactive or inconclusive.

Key:
[1] = tested on: Zika virus NS2B-NS3 protease (unlinked complex); assay: Primary screen GU Rhodamine qHTS for Zika virus inhibitors: Unlinked NS2B-NS3 protease assay (AID 1347159); further: on the % scale 0 is the no-effect control and ±100 the full control effect; nearly all actives have a fitted effect of over 60% in size
Summary of the method: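 Noncovalent NS2B hydrophilic domain/NS3 protease complex (25 nM final) in 10 mM Tris-HCl pH 8.0, 0.01% Tween 20, preincubated 15 min with compounds (up to 114 microM), then 1.5 microM Rhodamine110 substrate. Fluorescence change over 15 min fitted to 4-parameter Hill.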

[2] = tested on: Zika virus NS2B-NS3 protease (linked construct); assay: Primary screen NINDS Rhodamine qHTS for Zika virus inhibitors (AID 1347160); further: nearly all actives have a fitted effect of over 55% in size
Summary of the method: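 Purified NS2B-NS3 protease with the NS2B hydrophilic domain joined by a flexible linker (25 nM) in 10 mM Tris-HCl pH 8.0, 0.01% Tween 20, preincubated 15 min at RT with compound; Rhodamine110 peptide substrate 1.5 µM; fluorescence change over 15 min; 4-parameter Hill fit.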

[3] = biological target: Calcium and integrin-binding protein 1 (Homo sapiens) (UniProt Q99828); assay: Primary qHTS for Identification of Calcium Integrin Binding Protein 1 (CIB1) Competitor (AID 1508620);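 further: GST tagged CIB1 binding a fluorescein labelled alphaIIb integrin peptide tracer; top concentration of the series differs between compounds; on the % scale 0 is the no-effect control and ±100 the full control effect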
Calcium and integrin-binding protein 1 (Homo sapiens), sequence (Q99828 whole entry, looked up): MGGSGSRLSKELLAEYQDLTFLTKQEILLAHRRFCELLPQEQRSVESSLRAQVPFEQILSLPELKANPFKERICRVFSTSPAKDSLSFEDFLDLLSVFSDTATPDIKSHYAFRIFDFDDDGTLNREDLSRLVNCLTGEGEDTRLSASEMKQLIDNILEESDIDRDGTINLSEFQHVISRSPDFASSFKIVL
Summary of the method: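 Fluorescence polarization competition: CIB1-GST (1 uM final) preincubated with compound 15 min at room temperature, then FITC-labeled alphaIIb peptide (100 nM final) added for another 15 min. Polarization read at Ex 480/Em 540.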

[4] = Primary qHTS for inhibitors of nuclear receptor binding SET domain protein 2 (NSD2) in an isogenic RCH-ACV NSD2 p.E1099K mutant (9B) (AID 1645876); further: nearly all actives have a fitted effect of over 70% in size; further: potency means the concentration at half of the fitted maximal effect; on activity change, negative = viability loss: on the % scale 0 is the no-effect control and ±100 the full control effect
[5] = Primary qHTS for inhibitors of nuclear receptor binding SET domain protein 2 (NSD2) in an RCH-ACV wild type WT cells (2C) (AID 1645877); further: nearly all actives have a fitted effect of over 70% in size; further: potency means the concentration at half of the fitted maximal effect
[6] = biological target: Glutathione peroxidase 1 (Homo sapiens) (UniProt P07203); assay: Primary qHTS Assay for Inhibitors of Recombinant Selenoprotein Glutathione Peroxidase 1 (GPX1) (AID 1845191); further: nearly all actives have a fitted effect of over 65% in size; further: potency means the concentration at half of the fitted maximal effect
Glutathione peroxidase 1 (Homo sapiens), sequence (P07203 whole entry, looked up): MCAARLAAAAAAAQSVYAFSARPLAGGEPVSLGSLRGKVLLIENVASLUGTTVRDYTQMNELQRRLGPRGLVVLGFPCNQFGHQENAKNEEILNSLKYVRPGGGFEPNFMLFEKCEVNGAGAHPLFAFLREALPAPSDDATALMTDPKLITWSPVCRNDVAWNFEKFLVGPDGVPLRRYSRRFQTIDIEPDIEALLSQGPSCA
Summary of the method: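 Recombinant GPX1 (10 nM final) was preincubated with compound for 30 min at room temperature, then reacted with 1 mM GSH, 0.5 mM CHP, 0.5 mM NADPH and 100 nM glutathione reductase; NADPH fluorescence (340/450 nm) was read at 0 and 15 min.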

[7] = biological target: Phospholipid hydroperoxide glutathione peroxidase GPX4 (Homo sapiens) (UniProt P36969); assay: Primary qHTS Assay for Inhibitors of Recombinant Selenoprotein Glutathione Peroxidase 4 (GPX4) (AID 1845192); settings: outcome: dose series up to 50 µM unless noted; further: nearly all actives have a fitted effect of over 65% in size; further: potency means the concentration at half of the fitted maximal effect
Phospholipid hydroperoxide glutathione peroxidase GPX4 (Homo sapiens), sequence (P36969 whole entry, looked up): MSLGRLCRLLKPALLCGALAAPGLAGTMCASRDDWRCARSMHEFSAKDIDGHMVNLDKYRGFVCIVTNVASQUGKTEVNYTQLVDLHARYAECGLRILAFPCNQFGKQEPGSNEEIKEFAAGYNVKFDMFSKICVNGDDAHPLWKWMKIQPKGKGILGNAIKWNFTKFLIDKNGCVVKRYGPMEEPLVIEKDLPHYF
Summary of the method: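 GR-coupled readout: 100 nM GR, 1 mM GSH, 0.5 mM NADPH; NADPH fluorescence (ex 340/em 450 nm) read at t=0 and after 15 min RT. GPX4 200 nM, preincubated 30 min with compound; substrate 0.5 mM CHP.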

[8] = tested on: Nanoluciferase (engineered Oplophorus gracilirostris luciferase); assay: Primary Nanoluciferase (NLuc) qHTS assay for identification of artifact compounds. (AID 1845222);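 further: NLuc secreted into diluted conditioned medium of S16 cells; 0% = DMSO and -100% = no enzyme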
Summary of the method: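 Concentration-response data were obtained by luminescence after 5 min with Nano-Glo substrate at 1:100. The enzyme was diluted S16 NLuc-expressing cell medium, preincubated with compound for 15 min at RT. Curves were fitted with a 4-parameter Hill model.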

C33A = assay: Primary qHTS to identify gynecologic anti-cancer compounds using libraries of approved drugs and bioactive compounds (AID 1345084); settings: Gynecologic cancer cell panel viability, ATPlite luminescence, 48 h; series mostly up to 57.5 µM; further: nearly all actives have a fitted effect of over 55% in size; further: potency means the concentration at half of the fitted maximal effect
Summary of the method: (§1)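 Cells, 1,000 per well, were allowed to settle for 16 h at 37 C before compound addition. Five concentrations were tested for 48 h, and viability was read by ATPlite luminescence after 15 min at room temperature.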

CASKI = assay: as above; settings: Gynecologic cancer cell panel viability, ATPlite luminescence, 48 h; series mostly up to 57.5 µM
Summary of the method: as §1

Es-2 = assay: as above; settings: Gynecologic cancer cell panel viability, ATPlite luminescence, 48 h; series mostly up to 57.5 µM
Summary of the method: as §1

HeLa = assay: as above; settings: Gynecologic cancer cell panel viability, ATPlite luminescence, 48 h; series mostly up to 57.5 µM
Summary of the method: as §1

Hek293T = assay: as above; settings: Gynecologic cancer cell panel viability, ATPlite luminescence, 48 h, control line for the selectivity index; series mostly up to 57.5 µM
Summary of the method: as §1

JEG-3 = assay: as above; settings: Gynecologic cancer cell panel viability, ATPlite luminescence, 48 h; series mostly up to 57.5 µM
Summary of the method: as §1

OV90 = assay: as above; settings: Gynecologic cancer cell panel viability, ATPlite luminescence, 48 h; series mostly up to 57.5 µM
Summary of the method: as §1

Tov-21-G = assay: as above; settings: Gynecologic cancer cell panel viability, ATPlite luminescence, 48 h; series mostly up to 57.5 µM
Summary of the method: as §1

Tov112D = assay: as above; settings: Gynecologic cancer cell panel viability, ATPlite luminescence, 48 h; series mostly up to 57.5 µM
Summary of the method: as §1

[9] = biological target: Luciferin 4-monooxygenase (Photinus pyralis) (UniProt P08659); assay: Primary firefly luciferase (FLuc) qHTS assay for identification of artifact compounds. (AID 1845220); further: nearly all actives have a fitted effect of over 60% in size
Summary of the method: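 Reaction readout was CCD-imaged luminescence, taken 5 min after adding 10 nM purified firefly enzyme to compound-treated wells holding 10 uM luciferin and ATP in pH 7.6 buffer.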

[10] = qHTS drug screen for cell cycle checkpoint inhibitors in PARPi-resistant BRCA-mutant ovarian cancer cell lines. (AID 1963452; calls by dose curve); settings: PEO1/OlaR viability, CellTiter-Glo luminescence, 96 h, stronger effect = lower value
Summary of the method: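 PEO1, PEO4 and PEO1/OlaR ovarian cancer cells, 600 per well, exposed 96 h at 37C to a dilution series. Viability read by CellTiter-Glo luminescence, normalized to DMSO and empty wells; activity summarized as Z-AUC.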

HaCat = assay: Cytotoxic Profiling of Annotated Libraries Using Quantitative High-Throughput Screening (AID 1296008); settings: Five cell lines viability, CellTiter-Glo ATP luminescence, 48-72 h; max response: stronger effect = lower value; further: nearly all actives have a fitted effect of over 60% in size; further: potency means the concentration at half of the fitted maximal effect; on max response: on the % scale 0 is the no-effect control and ±100 the full control effect
Summary of the method: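 Compounds were pin-transferred onto cells and incubated 48 or 72 hr at 37 degree Celsius, 95% humidity. CellTiter-Glo was added, plates sat 10 min at room temperature, then ATP-coupled luminescence was imaged as the viability read-out.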

[11] = measured here: PEO1 parental Z-AUC

CCCCOc1ccc(-c2cncc(C(=O)NCc3cccnc3N3CCOCC3)c2)cc1Cl
inactive: Potency [1] | Potency [2] | outcome [3] | Potency [4] | Potency [5] | Potency [6] | Potency [7] | Potency [8] | Potency (C33A) | Potency (CASKI) | Potency (Es-2) | Potency (HeLa) | Potency (Hek293T) | Potency (JEG-3) | Potency (OV90) | Potency (Tov-21-G) | Potency (Tov112D)

Cn1c(NC[C@@H](N)Cc2ccccc2)nc(-c2ccncc2)c(-c2ccc3ccccc3c2)c1=O
inactive: Potency [1] | Potency [2] | outcome [3] | Potency [6] | Potency [7] | Potency [9] | Potency [8] | Z-AUC [10] -0.2 | Potency (C33A) | Potency (CASKI) | Potency (Es-2) | Potency (HeLa) | Potency (Hek293T) | Potency (JEG-3) | Potency (OV90) | Potency (Tov-21-G) | Potency (Tov112D)
0.768: Z-AUC [10, 11]
active: Potency [4] 18.6 µM | Potency [5] 26.3 µM
0.932: Z-AUC ([10]; measured here: PEO4 Z-AUC)

C=C(C)[C@@H]1CC[C@]2(C(=O)O)CC[C@]3(C)C(CCC4[C@@]5(C)C[C@@H](O)[C@H](O)C(C)(C)C5CC[C@]43C)C12 (stereo partly drawn)
inactive: Potency [2] | outcome [3] | Potency [6] | Potency [7] | Potency [8] | max response (HaCat) -24.1% | Potency (C33A) | Potency (CASKI) | Potency (Es-2) | Potency (HeLa) | Potency (Hek293T) | Potency (JEG-3) | Potency (OV90) | Potency (Tov-21-G) | Potency (Tov112D)

Cn1cnc(-c2nccc3c(=O)[nH]c(OCCCC(F)(F)F)nc23)c1
inactive: Potency [2] | Potency [9] | Potency [8] | Potency (C33A) | Potency (CASKI) | Potency (HeLa) | Potency (Tov112D)
active: Potency [4] 2.9 µM | Potency [5] 2.58 µM | Potency [6] 8.06 µM | Potency [7] 22.7 µM

CNc1ccc([N+](=O)[O-])cc1-n1cnc(-c2ccc(C(F)(F)F)cc2)c1
inactive: Potency [1] | Potency [2] | outcome [3] | Potency [6] | Potency [7] | Potency [9] | Potency [8] | max response (HaCat) -13.4% | Potency (C33A) | Potency (CASKI) | Potency (Es-2) | Potency (HeLa) | Potency (Hek293T) | Potency (JEG-3) | Potency (OV90) | Potency (Tov-21-G) | Potency (Tov112D)

O=C(c1ccc(F)c(F)c1Nc1ccc(I)cc1F)N1CC(O)([C@@H]2CCCCN2)C1
active: Potency [4] 14.8 µM | Potency [5] 14.5 µM and 14.8 µM
-1.32: Z-AUC ([10]; measured here: PEO4 Z-AUC)
inactive: Potency [1] | Potency [2] | outcome [3] | Potency [6] | Potency [7] | Potency [9] | Potency [8] | Z-AUC [10] -1.02 | Potency (HeLa) | Potency (JEG-3)
-0.911: Z-AUC [10, 11]

CC1CCC(n2c3cnccc3c3cnc(Nc4ccc5c(n4)CCN(C(=O)CO)C5)nc32)CC1 (stereo not drawn)
0.34: Z-AUC ([10]; measured here: PEO4 Z-AUC)
1.18: Z-AUC [10, 11]
inactive: Potency [1] | Potency [2] | outcome [3] | activity change, negative = viability loss [4] -24.3% [at 9.23 µM] | Potency [6] | Potency [7] | Potency [9] | Potency [8] | Z-AUC [10] 0.557 | max response (HaCat) -0.578% | Potency (C33A) | Potency (CASKI) | Potency (Es-2) | Potency (HeLa) | Potency (Hek293T) | Potency (JEG-3) | Potency (OV90) | Potency (Tov-21-G) | Potency (Tov112D)
active: Potency [4] 2.59 µM | Potency [5] 2.31 µM

O=C(c1ccc(F)c(F)c1Nc1ccc(I)cc1F)N1CC(O)(C2CCCCN2)C1 (stereo not drawn)
inactive: Potency [1] | Potency [2] | outcome [3] | Potency [6] | Potency [7] | Potency [9] | Potency [8] | Potency (Hek293T) | Potency (JEG-3)
active: Potency [4] 20.5 µM | Potency [5] 18.3 µM | Potency (HaCat) 23.1 µM | Potency (C33A) 35.5 µM | Potency (CASKI) 28.2 µM

COCCOCCOc1ccc(C2=N[C@@](C)(C(=O)O)CS2)c(O)c1
inactive: Potency [1] | outcome [3] | Potency [6] | Potency [7] | Potency [9] | Potency [8] | max response (HaCat) -22.3% | Potency (C33A) | Potency (CASKI) | Potency (Es-2) | Potency (HeLa) | Potency (Hek293T) | Potency (JEG-3) | Potency (Tov-21-G)

COc1ccc2c(c1)C[C@H](C(=O)Nc1ccc(-c3cn[nH]c3)cc1OCCN(C)C)CO2
active: Potency [4] 0.291 µM | Potency [5] 0.164 µM
inactive: Potency [1] | Potency [2] | outcome [3] | Potency [6] | Potency [7] | Potency [9] | Potency [8] | outcome (HaCat) | Potency (C33A) | Potency (CASKI) | Potency (Es-2) | Potency (Hek293T) | Potency (JEG-3) | Potency (OV90) | Potency (Tov-21-G) | Potency (Tov112D)

CC/C(=C(\c1ccc(O)cc1)c1ccc(OCCNC)cc1)c1ccccc1
inactive: Potency [1] | Potency [2] | Potency [6] | Potency [7] | Potency [9] | Potency [8] | outcome (HaCat) | Potency (C33A) | Potency (CASKI) | Potency (Es-2) | Potency (HeLa) | Potency (Hek293T) | Potency (JEG-3) | Potency (OV90) | Potency (Tov-21-G) | Potency (Tov112D)

CCOC(=O)c1cccc(CNc2ccc(N(C)C(=O)Nc3ccccc3)cc2)c1
active: Potency [4] 14.5 µM | Potency [5] 14.5 µM
inactive: Potency [1] | Potency [2] | outcome [3] | Potency [6] | Potency [7] | Potency [8] | max response (HaCat) -23.2% | Potency (HeLa) | Potency (JEG-3) | Potency (Tov-21-G) | Potency (Tov112D)
